# Results: PMC7862700, “An all-to-all approach to the identification of sequence-specific readers for epigenetic DNA modifications on cytosine”
# Assays:
# Assay in all cases: DAPPL (digital affinity profiling via proximity ligation, sequencing); 10 mM Tris-HCl pH 7.5, 50 mM NaCl, 1 mM DTT, 4% glycerol, room temperature, 30 min; GST-TFs on glutathione beads, 16-mer random dsDNA library, 0.1% formaldehyde crosslink after washing; high values mean tight binding
# FEV = molecular target: T1, FEV (Homo sapiens, UniProt Q99581 1-238); settings: protein: recombinant; tags: N-terminal GST; dsDNA, one strand shown
# T1 sequence: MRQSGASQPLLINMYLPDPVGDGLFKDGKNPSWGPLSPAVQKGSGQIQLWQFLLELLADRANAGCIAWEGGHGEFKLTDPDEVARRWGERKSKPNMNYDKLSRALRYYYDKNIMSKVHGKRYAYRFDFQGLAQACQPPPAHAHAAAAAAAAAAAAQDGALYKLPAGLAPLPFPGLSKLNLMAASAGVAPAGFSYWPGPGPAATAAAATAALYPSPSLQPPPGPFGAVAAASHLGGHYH
# In short: (§1)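 Each value of binding signal is a hexamer's read frequency for a factor divided by the same hexamer's frequency in the tag-only sample. Barcoded, bead-captured GST fusions of human transcription factors made in yeast were pooled with that sample and incubated with 200 nmole of a random double-stranded 16-mer DNA library in Tris/NaCl/DTT/glycerol buffer at room temperature for 30 min. Washing, 0.1% formaldehyde crosslinking, proximity ligation, PCR and Illumina NextSeq500 sequencing followed.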
# ETV5 = ETV5 (Homo sapiens, UniProt P41161 1-510); settings: protein: recombinant; tags: N-terminal GST; dsDNA, one strand shown
# In short: as §1
# HSF1 = HSF1 (Homo sapiens, UniProt Q00613 1-529); settings: protein: recombinant; tags: N-terminal GST; chain copies: 3; dsDNA, one strand shown
# In short: as §1
# SPIC = molecular target: T2, SPIC (Homo sapiens, UniProt Q8N5J4 1-248); settings: protein: recombinant; tags: N-terminal GST; dsDNA, one strand shown
# T2 sequence: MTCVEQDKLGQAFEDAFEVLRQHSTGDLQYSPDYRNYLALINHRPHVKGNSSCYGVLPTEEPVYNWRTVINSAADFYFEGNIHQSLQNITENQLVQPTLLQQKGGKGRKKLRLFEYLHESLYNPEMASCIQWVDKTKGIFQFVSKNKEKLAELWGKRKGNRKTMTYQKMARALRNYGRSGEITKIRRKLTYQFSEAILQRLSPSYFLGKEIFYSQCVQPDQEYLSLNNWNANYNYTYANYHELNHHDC
# In short: as §1
# ELF4 = ELF4 (Homo sapiens, UniProt Q99607 1-663); settings: protein: recombinant; tags: N-terminal GST; dsDNA, one strand shown
# In short: as §1
# ELK4 = molecular target: T3, ELK4 (Homo sapiens, UniProt P28324-2 1-405); settings: protein: recombinant; tags: N-terminal GST; dsDNA, one strand shown
# T3 sequence: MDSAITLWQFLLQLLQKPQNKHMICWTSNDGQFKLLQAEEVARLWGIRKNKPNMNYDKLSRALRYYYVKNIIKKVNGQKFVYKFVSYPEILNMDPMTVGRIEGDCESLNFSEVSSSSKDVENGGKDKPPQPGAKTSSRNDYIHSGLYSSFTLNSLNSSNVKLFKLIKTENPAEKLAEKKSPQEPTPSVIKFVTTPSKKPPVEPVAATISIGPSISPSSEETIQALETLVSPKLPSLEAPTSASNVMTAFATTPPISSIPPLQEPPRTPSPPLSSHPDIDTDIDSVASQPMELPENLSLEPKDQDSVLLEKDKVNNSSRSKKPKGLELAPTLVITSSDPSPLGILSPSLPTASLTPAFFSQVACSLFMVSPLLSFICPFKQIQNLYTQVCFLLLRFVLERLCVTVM
# In short: as §1
# ETV2 = molecular target: T4, ETV2 (Homo sapiens, UniProt O00321 1-342); settings: protein: recombinant; tags: N-terminal GST; dsDNA, one strand shown
# T4 sequence: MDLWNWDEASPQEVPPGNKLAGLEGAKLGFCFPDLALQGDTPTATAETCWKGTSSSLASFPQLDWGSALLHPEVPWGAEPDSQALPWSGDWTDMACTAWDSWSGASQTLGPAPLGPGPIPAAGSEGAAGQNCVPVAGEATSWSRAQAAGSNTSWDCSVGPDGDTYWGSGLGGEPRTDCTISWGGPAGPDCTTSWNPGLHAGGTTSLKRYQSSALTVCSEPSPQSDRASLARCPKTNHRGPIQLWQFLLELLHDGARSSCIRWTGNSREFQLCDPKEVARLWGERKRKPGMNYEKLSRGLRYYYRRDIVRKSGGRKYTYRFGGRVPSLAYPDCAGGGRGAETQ
# In short: as §1
# ELF3 = molecular target: T5, ELF3 (Homo sapiens, UniProt P78545 1-371); settings: protein: recombinant; tags: N-terminal GST; dsDNA, one strand shown
# T5 sequence: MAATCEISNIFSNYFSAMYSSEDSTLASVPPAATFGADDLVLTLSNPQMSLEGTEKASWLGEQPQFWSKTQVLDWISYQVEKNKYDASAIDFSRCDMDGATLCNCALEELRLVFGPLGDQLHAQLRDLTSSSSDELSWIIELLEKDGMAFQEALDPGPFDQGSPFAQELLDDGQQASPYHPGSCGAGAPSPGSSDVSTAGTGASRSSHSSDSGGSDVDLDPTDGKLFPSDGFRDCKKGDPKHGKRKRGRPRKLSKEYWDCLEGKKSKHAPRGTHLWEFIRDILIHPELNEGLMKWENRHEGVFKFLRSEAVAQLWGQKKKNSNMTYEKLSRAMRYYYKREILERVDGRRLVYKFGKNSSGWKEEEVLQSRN
# In short: as §1
# CRX = CRX (Homo sapiens, UniProt O43186 1-299); settings: protein: recombinant; tags: N-terminal GST; dsDNA, one strand shown
# In short: as §1
# ETV1 = ETV1 (Homo sapiens, UniProt P50549 1-477); settings: protein: recombinant; tags: N-terminal GST; dsDNA, one strand shown
# In short: as §1
# ERF = molecular target: T6, ERF (Homo sapiens, UniProt P50548 1-548); settings: protein: recombinant; tags: N-terminal GST; dsDNA, one strand shown
# T6 sequence: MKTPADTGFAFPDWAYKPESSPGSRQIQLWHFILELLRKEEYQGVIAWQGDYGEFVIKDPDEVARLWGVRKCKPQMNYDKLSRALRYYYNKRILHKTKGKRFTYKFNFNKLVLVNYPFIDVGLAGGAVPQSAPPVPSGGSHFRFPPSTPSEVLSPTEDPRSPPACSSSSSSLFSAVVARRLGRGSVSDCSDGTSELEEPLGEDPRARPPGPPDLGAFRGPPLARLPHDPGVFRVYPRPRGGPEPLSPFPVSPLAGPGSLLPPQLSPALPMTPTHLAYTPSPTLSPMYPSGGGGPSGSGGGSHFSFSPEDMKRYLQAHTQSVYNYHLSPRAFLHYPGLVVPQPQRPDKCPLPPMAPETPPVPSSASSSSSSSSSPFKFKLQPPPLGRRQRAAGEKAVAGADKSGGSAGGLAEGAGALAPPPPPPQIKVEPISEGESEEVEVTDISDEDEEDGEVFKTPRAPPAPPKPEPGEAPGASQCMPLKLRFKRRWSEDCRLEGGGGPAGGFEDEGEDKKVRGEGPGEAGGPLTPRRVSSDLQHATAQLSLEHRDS
# In short: as §1
# ETV3L = molecular target: T7, ETV3L (Homo sapiens, UniProt Q6ZN32 1-361); settings: protein: recombinant; tags: N-terminal GST; dsDNA, one strand shown
# T7 sequence: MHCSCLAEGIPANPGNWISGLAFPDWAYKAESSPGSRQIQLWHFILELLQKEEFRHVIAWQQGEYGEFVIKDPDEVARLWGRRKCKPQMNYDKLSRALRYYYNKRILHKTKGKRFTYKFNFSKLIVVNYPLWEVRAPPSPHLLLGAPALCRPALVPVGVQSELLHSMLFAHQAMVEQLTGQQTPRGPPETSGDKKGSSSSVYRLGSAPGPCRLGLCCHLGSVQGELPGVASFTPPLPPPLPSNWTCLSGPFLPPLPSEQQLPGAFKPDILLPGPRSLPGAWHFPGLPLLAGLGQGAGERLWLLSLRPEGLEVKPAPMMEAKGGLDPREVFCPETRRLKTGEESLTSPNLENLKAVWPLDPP
# In short: as §1
# ETS2 = molecular target: T8, ETS2 (Homo sapiens, UniProt P15036 1-469); settings: protein: recombinant; tags: N-terminal GST; dsDNA, one strand shown
# T8 sequence: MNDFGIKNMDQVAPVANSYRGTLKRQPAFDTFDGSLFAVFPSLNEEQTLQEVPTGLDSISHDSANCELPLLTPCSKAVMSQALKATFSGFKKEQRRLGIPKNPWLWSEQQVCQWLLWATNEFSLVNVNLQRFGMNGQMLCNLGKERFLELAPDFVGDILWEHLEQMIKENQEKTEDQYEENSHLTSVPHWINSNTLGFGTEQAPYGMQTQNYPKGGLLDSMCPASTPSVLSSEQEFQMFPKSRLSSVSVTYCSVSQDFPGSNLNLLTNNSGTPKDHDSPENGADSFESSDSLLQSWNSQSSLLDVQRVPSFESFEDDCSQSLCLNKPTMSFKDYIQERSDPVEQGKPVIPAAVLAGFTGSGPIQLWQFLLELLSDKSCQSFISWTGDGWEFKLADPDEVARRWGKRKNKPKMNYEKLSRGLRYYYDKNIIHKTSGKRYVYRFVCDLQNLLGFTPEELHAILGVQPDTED
# In short: as §1
# SPDEF = molecular target: T9, SPDEF (Homo sapiens, UniProt O95238 1-335); settings: protein: recombinant; tags: N-terminal GST; dsDNA, one strand shown
# T9 sequence: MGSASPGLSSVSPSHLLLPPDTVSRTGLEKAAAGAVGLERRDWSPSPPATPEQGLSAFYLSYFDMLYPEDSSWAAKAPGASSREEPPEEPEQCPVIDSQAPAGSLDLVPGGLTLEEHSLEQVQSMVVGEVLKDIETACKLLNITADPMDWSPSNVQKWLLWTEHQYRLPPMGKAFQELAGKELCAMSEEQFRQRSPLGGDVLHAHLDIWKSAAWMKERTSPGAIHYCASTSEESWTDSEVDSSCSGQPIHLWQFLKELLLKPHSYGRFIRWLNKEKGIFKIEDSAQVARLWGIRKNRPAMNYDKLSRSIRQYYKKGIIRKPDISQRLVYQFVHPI
# In short: as §1
# ETV7 = molecular target: T10, ETV7 (Homo sapiens, UniProt Q9Y603 1-341); settings: protein: recombinant; tags: N-terminal GST; dsDNA, one strand shown
# T10 sequence: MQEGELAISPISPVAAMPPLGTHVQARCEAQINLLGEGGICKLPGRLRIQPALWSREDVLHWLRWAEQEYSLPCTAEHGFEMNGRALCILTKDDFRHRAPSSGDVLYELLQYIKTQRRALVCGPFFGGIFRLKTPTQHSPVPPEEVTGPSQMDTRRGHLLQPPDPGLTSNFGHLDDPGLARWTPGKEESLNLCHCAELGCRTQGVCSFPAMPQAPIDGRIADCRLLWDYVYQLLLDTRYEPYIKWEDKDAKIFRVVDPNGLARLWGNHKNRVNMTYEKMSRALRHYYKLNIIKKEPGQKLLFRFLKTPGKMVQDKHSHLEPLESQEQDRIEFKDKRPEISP
# In short: as §1
# ELF5 = molecular target: T11, ELF5 (Homo sapiens, UniProt Q9UKW6-2 1-255); settings: protein: recombinant; tags: N-terminal GST; dsDNA, one strand shown
# T11 sequence: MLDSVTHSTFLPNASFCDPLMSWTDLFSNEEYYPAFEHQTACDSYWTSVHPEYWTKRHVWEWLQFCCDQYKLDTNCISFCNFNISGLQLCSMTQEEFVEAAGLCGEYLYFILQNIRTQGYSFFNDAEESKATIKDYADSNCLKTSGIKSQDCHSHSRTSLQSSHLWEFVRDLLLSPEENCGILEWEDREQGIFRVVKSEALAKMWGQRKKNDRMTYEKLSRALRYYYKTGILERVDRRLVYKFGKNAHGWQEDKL
# In short: as §1
# ETV3 = molecular target: T12, ETV3 (Homo sapiens, UniProt P41162-2 1-143); settings: protein: recombinant; tags: N-terminal GST; dsDNA, one strand shown
# T12 sequence: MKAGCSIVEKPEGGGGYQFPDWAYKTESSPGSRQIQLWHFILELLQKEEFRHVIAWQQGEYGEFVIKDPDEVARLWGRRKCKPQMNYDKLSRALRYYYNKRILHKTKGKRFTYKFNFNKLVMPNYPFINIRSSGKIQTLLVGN
# In short: as §1
# ETV6 = ETV6 (Homo sapiens, UniProt P41212 1-452); settings: protein: recombinant; tags: N-terminal GST; dsDNA, one strand shown
# In short: as §1
# Sequence of ELF4 (Q99607 whole entry): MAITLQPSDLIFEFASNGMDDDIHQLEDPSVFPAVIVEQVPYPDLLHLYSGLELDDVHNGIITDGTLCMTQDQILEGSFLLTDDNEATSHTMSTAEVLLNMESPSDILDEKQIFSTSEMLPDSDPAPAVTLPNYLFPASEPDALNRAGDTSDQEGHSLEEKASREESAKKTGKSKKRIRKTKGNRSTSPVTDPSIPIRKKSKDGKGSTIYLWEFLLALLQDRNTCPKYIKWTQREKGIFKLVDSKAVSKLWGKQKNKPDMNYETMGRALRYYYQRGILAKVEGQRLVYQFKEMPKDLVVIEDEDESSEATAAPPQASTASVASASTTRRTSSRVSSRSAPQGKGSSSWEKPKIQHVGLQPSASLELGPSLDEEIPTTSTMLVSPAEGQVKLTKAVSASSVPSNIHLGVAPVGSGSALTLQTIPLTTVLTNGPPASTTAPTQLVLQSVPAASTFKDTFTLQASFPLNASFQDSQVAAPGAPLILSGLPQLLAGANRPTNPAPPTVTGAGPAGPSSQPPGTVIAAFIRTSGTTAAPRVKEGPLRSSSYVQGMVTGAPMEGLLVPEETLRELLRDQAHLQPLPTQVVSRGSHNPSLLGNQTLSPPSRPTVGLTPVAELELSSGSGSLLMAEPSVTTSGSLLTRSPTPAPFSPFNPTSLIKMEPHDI
# Sequence of ETV1 (P50549 whole entry): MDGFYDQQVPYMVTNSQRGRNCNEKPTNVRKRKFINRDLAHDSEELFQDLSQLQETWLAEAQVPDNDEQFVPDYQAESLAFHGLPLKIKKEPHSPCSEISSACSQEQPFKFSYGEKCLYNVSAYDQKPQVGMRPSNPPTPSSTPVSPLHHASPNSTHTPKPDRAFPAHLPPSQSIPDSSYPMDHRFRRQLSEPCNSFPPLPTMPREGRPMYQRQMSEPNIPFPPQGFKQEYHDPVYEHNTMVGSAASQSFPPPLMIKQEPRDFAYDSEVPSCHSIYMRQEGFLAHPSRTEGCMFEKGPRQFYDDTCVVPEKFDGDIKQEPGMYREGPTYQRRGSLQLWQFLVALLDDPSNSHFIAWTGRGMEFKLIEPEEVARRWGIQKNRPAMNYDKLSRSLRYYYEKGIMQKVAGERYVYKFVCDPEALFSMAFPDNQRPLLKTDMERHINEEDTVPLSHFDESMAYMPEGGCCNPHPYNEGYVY
# Sequence of HSF1 (Q00613 whole entry): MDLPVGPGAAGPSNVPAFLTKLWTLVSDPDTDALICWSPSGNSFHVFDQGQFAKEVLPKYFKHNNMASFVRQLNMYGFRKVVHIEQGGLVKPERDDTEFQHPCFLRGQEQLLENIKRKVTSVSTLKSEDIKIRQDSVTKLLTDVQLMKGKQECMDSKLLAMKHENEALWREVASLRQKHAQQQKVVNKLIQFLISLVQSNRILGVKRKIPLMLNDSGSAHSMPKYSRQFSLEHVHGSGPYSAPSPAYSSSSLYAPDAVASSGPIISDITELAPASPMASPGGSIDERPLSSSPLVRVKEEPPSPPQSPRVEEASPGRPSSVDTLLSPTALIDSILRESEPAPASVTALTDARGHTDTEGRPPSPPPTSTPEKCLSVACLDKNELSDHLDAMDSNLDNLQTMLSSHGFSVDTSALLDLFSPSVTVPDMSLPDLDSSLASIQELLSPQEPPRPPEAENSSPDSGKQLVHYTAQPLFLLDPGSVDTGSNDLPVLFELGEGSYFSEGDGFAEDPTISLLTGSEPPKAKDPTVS
# Sequence of ETV5 (P41161 whole entry): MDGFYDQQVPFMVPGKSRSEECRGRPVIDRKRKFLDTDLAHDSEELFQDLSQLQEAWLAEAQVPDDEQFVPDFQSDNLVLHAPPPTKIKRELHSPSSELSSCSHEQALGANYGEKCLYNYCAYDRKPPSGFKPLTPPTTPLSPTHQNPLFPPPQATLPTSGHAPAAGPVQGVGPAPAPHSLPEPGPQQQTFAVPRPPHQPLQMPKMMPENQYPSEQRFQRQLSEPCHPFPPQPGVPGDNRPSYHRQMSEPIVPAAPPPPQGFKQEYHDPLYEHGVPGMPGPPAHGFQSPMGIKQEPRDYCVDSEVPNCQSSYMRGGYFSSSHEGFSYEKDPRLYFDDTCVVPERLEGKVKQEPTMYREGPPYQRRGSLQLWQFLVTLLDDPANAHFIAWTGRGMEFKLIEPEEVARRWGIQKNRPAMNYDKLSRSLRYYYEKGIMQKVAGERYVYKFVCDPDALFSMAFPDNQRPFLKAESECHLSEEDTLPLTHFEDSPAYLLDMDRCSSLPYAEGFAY
# Sequence of CRX (O43186 whole entry): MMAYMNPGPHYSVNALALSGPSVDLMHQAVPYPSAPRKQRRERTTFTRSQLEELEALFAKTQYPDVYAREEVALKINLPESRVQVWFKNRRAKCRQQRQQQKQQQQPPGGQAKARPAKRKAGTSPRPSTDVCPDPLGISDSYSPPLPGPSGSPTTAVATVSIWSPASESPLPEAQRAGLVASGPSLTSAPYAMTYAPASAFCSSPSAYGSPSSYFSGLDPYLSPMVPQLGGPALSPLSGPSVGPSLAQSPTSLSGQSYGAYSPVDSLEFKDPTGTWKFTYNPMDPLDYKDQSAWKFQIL
# Sequence of ETV6 (P41212 whole entry): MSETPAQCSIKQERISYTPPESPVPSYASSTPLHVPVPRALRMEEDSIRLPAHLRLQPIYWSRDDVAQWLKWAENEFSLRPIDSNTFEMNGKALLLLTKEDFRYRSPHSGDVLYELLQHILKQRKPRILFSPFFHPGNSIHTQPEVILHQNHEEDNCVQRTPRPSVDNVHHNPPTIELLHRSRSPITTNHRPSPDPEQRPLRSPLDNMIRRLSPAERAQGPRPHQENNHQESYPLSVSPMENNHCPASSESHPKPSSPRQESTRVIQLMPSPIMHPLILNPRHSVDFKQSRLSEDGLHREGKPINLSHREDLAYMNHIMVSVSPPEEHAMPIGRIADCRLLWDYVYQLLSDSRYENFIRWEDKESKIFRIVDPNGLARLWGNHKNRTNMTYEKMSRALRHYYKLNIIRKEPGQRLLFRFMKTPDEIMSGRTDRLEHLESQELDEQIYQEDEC
sequence,measurement,setting,value
TCCTTA,binding signal,FEV,"1.48 fold enrichment (6-mer frequency, TF over GST control)"
same,binding signal,ETV5,"1.52 fold enrichment (6-mer frequency, TF over GST control)"
same,binding signal,HSF1,"1.54 fold enrichment (6-mer frequency, TF over GST control)"
same,binding signal,SPIC,"1.66 fold enrichment (6-mer frequency, TF over GST control)"
same,binding signal,ELF4,"1.56 fold enrichment (6-mer frequency, TF over GST control)"
same,binding signal,ELK4,"1.41 fold enrichment (6-mer frequency, TF over GST control)"
same,binding signal,ETV2,"1.59 fold enrichment (6-mer frequency, TF over GST control)"
same,binding signal,ELF3,"1.43 fold enrichment (6-mer frequency, TF over GST control)"
same,binding signal,CRX,"1.83 fold enrichment (6-mer frequency, TF over GST control)"
same,binding signal,ETV1,"1.56 fold enrichment (6-mer frequency, TF over GST control)"
same,binding signal,ERF,"1.43 fold enrichment (6-mer frequency, TF over GST control)"
same,binding signal,ETV3L,"1.7 fold enrichment (6-mer frequency, TF over GST control)"
same,binding signal,ETS2,"1.6 fold enrichment (6-mer frequency, TF over GST control)"
same,binding signal,SPDEF,"1.75 fold enrichment (6-mer frequency, TF over GST control)"
same,binding signal,ETV7,"1.59 fold enrichment (6-mer frequency, TF over GST control)"
same,binding signal,ELF5,"2.6 fold enrichment (6-mer frequency, TF over GST control)"
same,binding signal,ETV3,"1.74 fold enrichment (6-mer frequency, TF over GST control)"
same,binding signal,ETV6,"1.63 fold enrichment (6-mer frequency, TF over GST control)"
